# Rows were chosen to be rich in hits. Some 4% of all compounds tested hit in one or more screens of this group.
# TRHR enhancer – allosteric enhancers of human TRH receptor | enhancement, % at 2 µM | 360,000 compounds, 0.66% hits | AID 493056 | P34981 | TRHR cells, fluo-8 calcium fluorescence, EC20 TRH enhancement; in the data active = enhancement above about 30%; note: 0% is about no effect
#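 Enhancer read-out: after compound pinning and an initial kinetic agonist-mode read, an EC20 of TRH (10 nM final) was injected and fluo-8 calcium signal (Ex 480/Em 530) followed at 1 s/cycle for 100 cycles in TRHR-expressing cells.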
# GRP78 ERSR act – ER stress response induction in glioma. U87-MG GRP78 promoter luciferase reporter, 16 h. Potency, µM, without a hit: at the highest dose activation, actives largely listed as activators. 420,000 compounds, 0.02% hits; active = well fitted activation curve with a large enough effect; note: potency is the fitted concentration of half-maximal effect; series mostly up to about 76 µM; % of control where 0% means no effect; nearly all actives have a fitted effect of over 35% in size
#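 Stably transfected U87-MG glioma cells carrying a GRP78-based luciferase sensor; 16 h compound incubation. Luminescence end-point read 10 min after Bright-Glo addition at room temperature.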
# D1 antagonist – antagonists of human D1 dopamine receptor; HEK293 TREx D1 cells, calcium flux, dopamine EC80; active compounds read low; activity change, negative = inhibition, % at 10 µM; P21728; 360,000 compounds, 3.2% hits; in the data active = activity change below about -30%; note: % is set by controls: 0 for no effect and ±100 for the full control effect
# Target sequence (P21728 whole entry, looked up): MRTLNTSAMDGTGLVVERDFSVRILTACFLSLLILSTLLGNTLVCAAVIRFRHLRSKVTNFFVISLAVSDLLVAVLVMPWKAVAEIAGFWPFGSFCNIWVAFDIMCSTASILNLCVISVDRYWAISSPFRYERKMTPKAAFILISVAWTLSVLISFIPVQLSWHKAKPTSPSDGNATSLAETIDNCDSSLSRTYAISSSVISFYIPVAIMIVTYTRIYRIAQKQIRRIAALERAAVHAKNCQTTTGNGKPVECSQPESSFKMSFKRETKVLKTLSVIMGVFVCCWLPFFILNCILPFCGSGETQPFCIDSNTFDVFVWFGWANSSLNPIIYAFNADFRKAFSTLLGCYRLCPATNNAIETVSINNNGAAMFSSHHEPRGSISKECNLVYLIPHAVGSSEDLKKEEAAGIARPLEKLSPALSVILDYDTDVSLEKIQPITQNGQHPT
#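 Compound effects on dopamine-evoked calcium signalling were measured in tetracycline-induced HEK293 Trex D1 cells. Dopamine at EC80 followed a 180 s compound pre-read, and fluorescence was tracked kinetically for 180 s more.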
# TRHR ag – activates the human TRH receptor; P34981; TRHR cells, calcium flux fluo-8, FDSS agonist mode; activation, % at 2 µM; 360,000 compounds, 0.18% hits; note: 0% is about no effect
#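 Read-out: compound-evoked intracellular calcium rise in TRHR cells, fluo-8 dye, kinetic FDSS fluorescence at 1 s/cycle following a 10-cycle baseline. Cells cultured overnight before dye loading (30 min–1.5 h, RT).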
# D1 ag – activates the human D1 dopamine receptor; HEK293 T-REx D1 cells, calcium flux, agonist mode; activation, % at 2 µM; 360,000 compounds, 1% hits; note: 0% is about no effect
#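 Tetracycline-induced HEK293 TREx D1 cells, force-coupled to calcium signalling, were dye-loaded with a no-wash calcium kit. Compound was pin-added after a 10 s baseline. Fluorescence was read kinetically at 1 cycle/s for 180 s, with calcium rises flagged as agonism.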
# D1 PAM – human D1 dopamine receptor positive modulation; AID 504651; potentiation, % at 10 µM; HEK293 TREx D1 cells, calcium flux, dopamine EC20 potentiation; 360,000 compounds, 0.036% hits; in the data active = potentiation above about 30%; note: 0% is about no effect
# An asterisk follows results filed as active; nt = no result shown; ! = not active in a repeat. Cut-off read from the data, not from the text of the source, unless noted: active = activation above about 30%; inactive = the rest.
SMILES,TRHR enhancer,GRP78 ERSR act,D1 antagonist,TRHR ag,D1 ag,D1 PAM
CCCn1c(=O)c(F)cn(Cc2ccc(OC)c([N+](=O)[O-])c2)c1=O,nt,-3%,nt,nt,nt,nt
Cc1ccccc1Nc1ncnc2c1c(-c1ccccc1)cn2-c1ccc(F)cc1,3,-2%,-34*,0,-3,-3
Cc1sc(NC(=O)CSc2nnnn2C2CCCCC2)c(C#N)c1C,-4,1%,-34*,1,4,-2
Oc1ccc(Nc2nc(-c3ccc(O)cc3)cs2)cc1,3,13%,-32*,-5,41*,-9
CCc1nc(N)c(C#N)c(-c2ccc(F)cc2)c1C,3,-4%,-18,0,1,7
N/C(Cc1nc(-c2ccc(F)cc2)cs1)=N\O,0,3%,-7,0,0,11
NS(=O)(=O)c1ccc(Nc2nc(-c3ccc(O)cc3)cs2)cc1,14,0%,-13,1,2,-2
Cc1cccc(C)c1NC1=C(Cl)C(=O)OC1OC(=O)c1ccccc1 (configuration not stated),-8,3%,-48*,-1,-1,-1
N#CCN=C(c1ccccc1)c1ccccc1,-4,-4%,-47*,0,-1,2
Cc1ccc(S(=O)(=O)N2CCCCC2)cc1NC(=O)Cn1ccsc1=N,-7,-8%,-39*,0,3,-8
CCCS(=O)(=O)N1CCCC(C(=O)NCCc2ccc(Cl)cc2)C1 (configuration not stated),-4,-5%,-31*,0,1,5
CC1Nc2ccccc2C(=O)N1NS(C)(=O)=O (configuration not stated),33*,-2%,10,0,1,4
O=C1OC(c2cccc3c(F)cccc23)c2ccccc21 (configuration not stated),nt,-3%,nt,nt,nt,nt
O=C(Nc1ccccc1)c1ccccc1NS(=O)(=O)c1ccc(Cl)s1,-3,-2%,-35*,6,30,-8
COc1ccc(CCC(=O)Nc2ccc(S(=O)(=O)NC3=NCCCCC3)cc2)cc1,nt,-5%,nt,nt,nt,nt
CC(C(=O)Nc1cccc([N+](=O)[O-])c1)[n+]1ccccc1 (configuration not stated),31*,-4%,-2,1,0,0
Cc1ccc2nc(N(CCCN(C)C)C(=O)c3ccc(Br)s3)sc2c1,3,-11%,-2,2,41*!,-3
Cc1ccc(C(=O)NC2CCN(CCCC(=O)c3ccc(F)cc3)CC2)cc1,8,-3%,-38*,-1,3,-10
COc1ccc(/C=C/c2cc(C(=O)O)c3ccccc3n2)cc1,2,-10%,-33*,0,0,-4
COc1ccc(CCNC(=O)c2ccc(S(=O)(=O)N(C)c3ccccc3)cc2)cc1OC,1,-8%,-4,-1,3,2
COCc1cc(=O)[nH]c(/N=C(\N)Nc2ccccc2C)n1,11,-4%,11,0,1,-2
O=C(COC(=O)CSc1ccc(F)cc1)NCC1CCCCC1,3,-3%,-37*,0,3,-4
CCn1c2ccccc2c2cc(NC(=O)c3cc(C)on3)ccc21,-2,1%,-45*,-2,0,-15
COc1ccc(C(=O)NCc2ccc3c(c2)CCN3C(=O)c2ccccc2)cc1,0,-3%,-3,-1,0,1
Cc1cc(=O)oc2cc(OC(C)C(=O)NC3CCCC3)ccc12 (configuration not stated),-5,10%,-6,0,2,-6
SMILES,TRHR enhancer,GRP78 ERSR act,D1 antagonist,TRHR ag,D1 ag,D1 PAM
Cc1ccc(OCCCN2CCOCC2)c([N+](=O)[O-])c1,31*,-4%,-1,1,3,-3
Cc1ccc(S(=O)(=O)N(Cc2ccc(F)cc2)C(=O)N2CCN(C)CC2)cc1,8,-4%,15,0,1,0
C=CCn1c(=N)n(CC(O)COc2ccccc2OC)c2ccccc21 (configuration not stated),4,-6%,-18,0,3,-5
Cc1ccc(CNCC(O)(c2ccccc2)c2ccc(Cl)cc2)cc1 (configuration not stated),0,-2%,18,1,19,-4
COc1ccc(N(C(=O)CNC(=O)c2cccs2)C(C(=O)NCC2CCCO2)c2ccccc2)cc1 (configuration not stated),9,-2%,-13,0,30,-6
O=C(COC(=O)Cc1ccc(F)cc1)NCc1ccco1,-4,-2%,-1,0,1,-1
O=C(CSc1nnc(CNC(=O)c2ccccc2)o1)c1ccc(Cl)cc1,6,-3%,-43*,0,13,-7
Cc1ccc(CNCCCSc2nc(C)cc(C)n2)cc1,0,-1%,-10,0,9,-7
COc1ccccc1CN1CCCCC1C(=O)O (configuration not stated),41*,-2%,-7,0,4,5
Cc1c(C)n(Cc2ccccc2)c2ncnc(NCCCO)c12,-2,-5%,-4,0,1,3
CCOC(=O)C1=C(c2ccccc2)NC(=S)NC1c1ccc(C)c([N+](=O)[O-])c1 (configuration not stated),4,-4%,5,1,3,-2
O=S(=O)(c1ccc(Oc2ccc(Br)cc2)cc1)N1CCOCC1,-6,4%,-32*,1,15,-6
O=C(OCCOc1cccc(Cl)c1)C1CCN(S(=O)(=O)c2ccccc2)CC1,6,-5%,-22,3,30*,-1
COc1ccc(CNC(=O)c2cnn3c(C(F)F)cc(C)nc23)cc1,-2,-5%,-11,0,0,4
CCOc1ccccc1Nc1nnc(-c2cc3cc(OC)ccc3oc2=O)s1,-2,3%,-15,4,56*,-3
Cc1ccccc1Nc1nc(N)nc(-c2oc3ccccc3c2C)n1,35*,4%,-11,-1,0,-8
CCc1nc2ccccc2c(C(=O)OCC(=O)N(CC(C)C)c2c(N)n(Cc3ccccc3)c(=O)[nH]c2=O)c1C,-2,-4%,35,3,16,13
CCc1ccc(CNC(=O)CSc2cc(=O)n(CC)c3ccccc23)cc1,4,-3%,-1,0,3,2
COc1ccc(S(=O)(=O)NCc2cn3c(C)csc3n2)cc1F,-2,-2%,-49*,0,3,-2
Cc1cc(C(=O)CN2C(=O)NC(C)(c3ccc(F)c(F)c3)C2=O)c(C)n1C1CC1 (configuration not stated),nt,1%,nt,nt,nt,nt
Cc1ccc(CN(C)c2ccc(S(=O)(=O)N3CCCC3)cn2)cc1,nt,-5%,nt,nt,nt,nt
NN/C(=C\[N+](=O)[O-])Nc1ccc(Cl)cc1,-1,5%,-8,0,1,-3
